According to PubChem BioAssay (NCATS):
Inconclusive results are not listed. Activity calls are given as the source filed them. The call rests on the fitted dose curve; in most records, active means well fitted cell-killing curve with a large enough effect; inconclusive means small, poorly fitted or top-dose-only effect, or effect the other way; inactive means no such curve, though single readings can be large or run the other way.

Test: Quantitative High-Throughput drug screen in 47 multiple myeloma cell lines against the NCATS MIPE library collection: KMS26_JCRB cell viability assay (AID 1918975); further: nearly all actives have a fitted effect of over 45% in size
Conditions: KMS26 myeloma cells viability, CellTiter-Glo ATP, 48 h; series mostly up to 45.8 µM
Method in brief: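 CellTiter-Glo luminescence (ATP) after 48 h compound exposure, 37C/5% CO2; 500 cells/well; MIPE 4.0 approved/investigational drugs pinned in; DMSO = 100%, media only = 0% viability.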
Potency means the concentration at half of the fitted maximal effect.

Question: Which Potency does the source give for `O=C(CCCCCCNC(=O)c1cnc(N(c2ccccc2)c2ccccc2)nc1)NO` here?
Answer: Its Potency is 5.26 µM (active).

Question: Which Potency does the source give for `CC1=C(CO)C(=O)O[C@@H]([C@@H](C)[C@H]2CC[C@H]3[C@@H]4C[C@H]5O[C@]56[C@@H](O)C=CC(=O)[C@]6(C)[C@@H]4CC[C@]23C)C1` here?
Answer: The Potency was 0.235 µM (active).

Question: For `CC(=O)Nc1nc(C)c(-c2ccc(Cl)c(S(=O)(=O)NCCO)c2)s1`, which Potency is on record?
Answer: The Potency was 7.43 µM (active).

Question: With `O=C(Nc1cc(C(F)(F)F)cc(C(F)(F)F)c1)c1cc(Cl)ccc1O` as the molecule, how does the Potency read?
Answer: The Potency was 1.18 µM (active).

Question: For `O=C(Nc1cn[nH]c1-c1nc2ccc(CN3CCOCC3)cc2[nH]1)NC1CC1`, which Potency is on record?
Answer: Its Potency is 4.69 µM (active).

Test: Quantitative High-Throughput drug screen in 47 multiple myeloma cell lines against the NCATS MIPE library collection: MMM1_PLB cell viability assay (AID 1918976); further: nearly all actives have a fitted effect of over 35% in size
Conditions: MMM1 myeloma cells viability, CellTiter-Glo, 48 h; series mostly up to 45.8 µM
Method in brief: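 Inhibition of viability over 48 h was scored by ATP content (CellTiter-Glo) in 500-cell wells. Zero and full viability were defined by media-only and DMSO-only wells.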

Question: For `Cc1ccc(NC(=O)C2(c3ccc4c(c3)OC(F)(F)O4)CC2)nc1-c1cccc(C(=O)O)c1`, which Potency is on record?
Answer: Its Potency is 0.0526 µM (active).

Question: For `COc1ccc(C(=O)CC2(O)C(=O)Nc3c(Cl)ccc(Cl)c32)cc1` (stereo not drawn), which Potency is on record?
Answer: Its Potency is 14.8 µM (active).

Question: With `Cc1ccc(-c2ncn(-c3ccc(Nc4nccc(-c5cccc(N6CCOCC6)c5)n4)cc3)n2)cn1` as the molecule, how does the Potency read?
Answer: Its Potency is 2.35 µM (active).

Question: Which Potency does the source give for `CCCCOc1c(C(=O)c2c(F)cc(C)cc2F)cnc2n[nH]cc12` here?
Answer: Its Potency is 5.26 µM (active).

Question: Which Potency does the source give for `O=c1[nH]nc(Sc2ncc([N+](=O)[O-])s2)n1-c1ccc2c(c1)OCCO2` here?
Answer: Its Potency is 2.96 µM (active).

Question: Which Potency does the source give for `Cn1c2ccccc2c2c3c(c4c5ccccc5n(CCC#N)c4c21)CNC3=O` here?
Answer: The Potency was 10.5 µM (active).

Question: With `CC(NCc1ccc2c(c1)nc(NC(=O)c1ccc(-c3cn[nH]c3)s1)n2CC(C)(C)O)C(C)(C)C` (stereo not drawn) as the molecule, how does the Potency read?
Answer: The Potency was 0.118 µM (active).

Question: Which Potency does the source give for `C#Cc1cccc(Nc2ncnc3cc(OC)c(OCCCCCCC(=O)NO)cc23)c1` here?
Answer: Its Potency is 0.418 µM (active).
